The list is not random: actives were taken first. Their share in the collection is about 7.8%.
HCV inhibitor: HCV inhibition. Potency, µM (highest dose often 41.8 µM), without a hit: at the highest dose activity change, negative = inhibition, usual class: inhibitors. Huh7.5.1 HCVcc-Cre infection, luciferase reporter, 44 h. 340,000 compounds, 3.4% hits. AID 651820; active = well fitted inhibition curve with a large enough effect; inconclusive = small, poorly fitted or top-dose-only effect, or another doubt; inactive = no such curve, though single readings can be large or run the other way; also: potency is read from the fitted curve at half-maximal effect
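After 44 h co-culture of compound, cells and HCVcc-Cre (~0.5 moi), substrate is added for 15 min at room temperature and luciferase measured over 15 sec. Cells were seeded at 1,000/well and pre-cultured 4 h.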
Vaccinia Venus: vaccinia inhibition (Venus reporter); Potency, µM (top dose mostly 36.5 µM), for the others: at the highest dose activity change, negative = inhibition, hits mostly inhibitors; Vaccinia virus Venus reporter expression, fluorescence; 330,000 compounds, 0.46% hits; calls by dose curve; tested in A549 cells; also: potency is read from the fitted curve at half-maximal effect; nearly all actives have a fitted effect of over 30% in size
MARV entry inh: blocks Marburg virus binding to or entry into cells; 300,000 compounds, 1.8% hits; AID 540276; Potency, µM (titrated, usually from 37.8 µM), for the others: at the highest dose activity change, negative = inhibition, usual class: inhibitors; Marburg virus pseudotyped entry inhibition, cell reporter; calls by dose curve; tested in HEK293 cells; also: potency is read from the fitted curve at half-maximal effect
LASV entry inh: blocks Lassa virus binding to or entry into cells. Potency, µM (titrated, usually from 37.9 µM), inactives show at the top dose activity change, negative = inhibition, usual class: inhibitors. 300,000 compounds, 1.2% hits. Lassa virus pseudotype entry inhibition, cell reporter; calls by dose curve; tested in HEK293 cells; also: potency is read from the fitted curve at half-maximal effect; nearly all actives have a fitted effect of over 50% in size
HCMV inh: human cytomegalovirus inhibition. HFF cells, HCMV-luciferase reporter, 72 h; stronger effect = lower value. activity change, negative = inhibition, % at 57.5 µM. 410,000 compounds, 4.5% hits; in the data active = activity change below about -60%; inconclusive = no clear call, values can overlap the other calls; inactive = above about -39%
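Luciferase read-out from HCMV-luciferase-infected HFFs (MOI 1 PFU/cell) 72 h post infection at 37C; compounds added after 16 h cell attachment; activity normalized between buffer-only basal and Salinomycin (10uM) inhibitor controls.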
Vaccinia mCherry: inhibitors of vaccinia virus infection (mCherry reporter signal). Vaccinia virus mCherry reporter infection, fluorescence. Potency, µM (highest dose often 36.5 µM), for inactives: at the top dose activity change, negative = inhibition, usual class: inhibitors. 310,000 compounds, 0.63% hits; calls by dose curve; tested in A549 cells; also: potency is read from the fitted curve at half-maximal effect; nearly all actives have a fitted effect of over 35% in size
Starred values were filed as active, the others as inactive; i = inactive; u = inconclusive; x = no result given; [ ] = dose if it differs, or a comment. % is scaled to controls: 0 for no effect and ±100 for the full control effect.

SMILES	HCV inhibitor	Vaccinia Venus	MARV entry inh	LASV entry inh	HCMV inh	Vaccinia mCherry
Cc1oc(-c2ccccc2NC(=O)c2ccsc2)nc1CN(C)Cc1ccc2c(c1)CCCN2C	x	-12%	x	x	x	-2%
COc1cc(/C=C/c2nc(C#N)c(NC(C)c3ccccc3)o2)cc(OC)c1OC (stereo not drawn)	x	u	u	u	152	u
COc1ccc(/C=C/C(=O)O)cc1	0.79µM*	-6%	x	x	22	-8%
CCN(CC)CCCCN1c2ccccc2Sc2ccccc21	u	u	11µM*	u	1	-28%
CC(C)n1ncc2c(C(=O)Nc3ccccc3SCC(N)=O)cc(C3CC3)nc21	x	-17%	x	x	0	-18%
COc1ccc(CN2C(=O)C(n3c(C)ccc3C)c3cccc(F)c32)cc1 (stereo not drawn)	x	x	x	x	-34	x
Cc1ccc(-c2cc(C(=O)N(Cc3ccccc3)Cc3ccco3)no2)cc1F	x	-3%	8%[46.1 µM]	-1%[46.1 µM]	11	-10%
COc1ccc(C(C(=O)NC2CCCC2)N(C(=O)c2snc(-c3ccc(F)cc3)c2N)c2cccc(F)c2)cc1 (stereo not drawn)	10µM*	x	-1%	-11%	-39	x
COc1cccc(C(=O)Nc2cc(NC(=O)c3cccs3)ccc2C)c1	-15%	x	x	x	-75*	x
CCOc1ccc(C(C(=O)NC2CCCC2)N(C(=O)c2snc(C(N)=O)c2N)c2cccc(O)c2)cc1 (stereo not drawn)	13µM*	10%	u	u	-34	-12%
CCC(C)NC(=O)Cn1c(=O)n(CCCCCC(=O)NCc2ccccc2Cl)c(=O)c2sccc21 (stereo not drawn)	x	-7%	-5%[46.1 µM]	0%[46.1 µM]	-19	-14%
CCOc1ccccc1CNC(=O)C1CCCN(c2ncnc3onc(-c4ccc(F)cc4)c23)C1 (stereo not drawn)	x	-19%	x	-1%[46.1 µM]	4	-15%
Cc1cccc(OCC(=O)NNC(=O)c2cccs2)c1	11%	-10%	7%[46.1 µM]	-15%	-38	i
COc1ccc(CC(=O)Nc2cccc(-c3nnc(-c4cccc(C)c4)o3)c2)cc1OC	6.3µM*	u	u	u	-17	-7%[1.46 µM]
COc1ccccc1OCC(=O)Nc1cccc(-c2nnc(-c3ccco3)o2)c1	u	-15%	6.3µM*	u	121	-11%
Cn1c(SC2=CS(=O)(=O)c3ccccc32)nc2ccccc21	6.3µM*	u	u	u	-98*	x
COc1ccc(C(=O)CCN2CCCCCC2)cc1	-18%	x	-4%	-24%	14	x
Nc1nc(N)c(N=Nc2ccc(Cl)cc2)c(=O)[nH]1	5.6µM*	x	x	x	37	x
CCOC(=O)c1c(-c2ccccc2)csc1NC(=O)/C(C#N)=C/c1ccc(OC)c(OC)c1	-2%	0%	-10%	10%	28	-14%
CCc1c(C)nc2cc(-c3ccc(OC)c(OC)c3)nn2c1NCC1CC1	11µM*	u	u	u	-8	u
COC(=O)N/N=C/c1sc(N2CCCCC2)nc1-c1cccs1	u	-16%	1%	-13%	-68*	-3%
COc1ccc(N2CCN(C(CNC(=O)c3ccc(C)cc3)c3ccc4c(c3)OCO4)CC2)cc1 (stereo not drawn)	x	-24%	x	u	-6	-14%
CN1CCN2c3ccccc3Cc3ccccc3C2C1 (stereo not drawn)	4%[8.37 µM]	-17%	5.6µM*	u	u	-19%
Cc1nnc(SCC(=O)N/N=C/c2ccc(-c3ccc(C)c(Cl)c3)o2)s1	1%	-21%	-25%	u	-65*	-5%
COc1ccc(N2CCN(c3oc(Cc4ccccc4)nc3C#N)CC2)cc1	-27%	x	u	5.2µM*	-34	x
SMILES	HCV inhibitor	Vaccinia Venus	MARV entry inh	LASV entry inh	HCMV inh	Vaccinia mCherry
CC(C)OCC(O)CN1CCN(CCN2C(=O)c3cccc4cccc(c34)C2=O)CC1 (stereo not drawn)	u	x	x	x	-30	x
CC(=O)c1ccccc1C(=O)NCC1Cc2cccc(-c3cccnc3)c2O1 (stereo not drawn)	x	-9%	x	x	x	-5%
CNC(=O)COc1ccccc1C(=O)Nc1ccc2c(c1)oc1ccccc12	u	x	21µM*	u	-69*	x
Cc1ccc(CN2CCC2(C)C(=O)NC2CCc3ccccc32)cc1 (stereo not drawn)	x	0%	x	x	-8	29%
Cc1ccc(C(=O)COC(=O)C(Cc2c[nH]c3ccccc23)NC(=O)c2ccc(C(C)(C)C)cc2)cc1 (stereo not drawn)	x	-14%	x	u	0	-20%
COCc1c(C(=O)N2CCN(C)CC2)cnn1-c1ncc2c(n1)-c1ccccc1CCC2	x	-12%	x	x	x	-24%
CCCCc1nc2ccccc2c(N)c1CCC (tested in a mixture with another compound)	-55%	-26%	18µM*	u	-68*	u
CC(=O)NC(c1cccs1)c1cc([N+](=O)[O-])c2cccnc2c1O (stereo not drawn)	13µM*	u	u	u	u	u
C=CCNC(=S)/N=c1/scc(C)n1C	0%	x	u	u	-11	x
Cc1onc(-c2ccccc2)c1C(=O)NC(=S)NNC(=O)c1ccc(O)cc1O	u	-21%	u	2.5µM*	-95*	-9%
O=C(/C=C/c1ccc(F)cc1)NCc1cccs1	1%	-14%	-8%	u	16	i
COc1ccc(NC(=O)c2[nH]c(C)c(C(C)=O)c2C)cc1S(=O)(=O)Nc1ccc(Br)cc1	14µM*	8%	u	u	69	1%
Cc1ccc(S(=O)(=O)c2cc3c(=O)n4cccc(C)c4nc3n(C3CCCCC3)c2=N)cc1	-15%	5%	9%[46.1 µM]	1%[46.1 µM]	x	-8%
COc1ccc(CN2CCC(C(=O)Nc3ccc(Oc4cccnc4)cc3)CC2)cc1	u	-19%	u	u	-75*	u
CCOc1ccc(-c2cc(C(=O)O)c3ccccc3n2)cc1	-4%	x	21µM*	12µM*	69	x
Cc1c(Cl)cccc1NC(=O)N1CCN(Cc2cc(=O)n3nc(-c4ccccc4F)sc3n2)CC1	x	-11%	x	37%[46.1 µM]	29	-16%
O=C(C1CCCCC1)N1CC(=O)N2[C@H](C1)[C@@H](c1ccc(Br)cc1)[C@@H]2CO	x	x	x	x	-8	x
Cc1ccc(-n2ncc3c(=O)n(Cc4cccc(Cl)c4)cnc32)cc1C	x	-8%	-1%[46.1 µM]	u	-5	0%
FC(F)(F)c1cccc(NC(=S)N(CCCN2CCCC2)Cc2cccn2Cc2ccc(Cl)cc2)c1	-8%	u	u	u	-67*	u
COC(=O)c1ccc(-n2c(C)cc(C(=O)CSc3ccc(NC(C)=O)cc3)c2C)cc1	-18%	-14%	u	u	4	-19%
COc1ccc(OC)c(CN2CCCC(C(=O)c3ccccc3SC)C2)c1 (stereo not drawn)	10µM*	9%	2.5µM*	u	-63*	-21%
CCOc1ccc(NC(=O)Cc2coc3ccc(C)cc23)cc1	x	-13%	-12%[46.1 µM]	u	-8	-22%
CCCN1CCc2nc(N3CCN(c4ncccn4)CC3)ncc2C1	x	-5%	x	8%[46.1 µM]	1	-9%
CCCn1c(=O)c2sccc2n2c(CCCC(=O)NC3CCC(C)CC3)nnc12 (stereo not drawn)	x	-13%	x	20%[46.1 µM]	-17	-7%
Oc1ccc(/C=N/Nc2ccc(C(F)(F)F)cn2)c(O)c1	x	x	x	x	-94*	x
